# Source: ChEMBL document CHEMBL1961873, “Compounds: GSK PKIS; Assays: Nanosyn kinase panel” (2012)
# Values joined by “and” are separate entries in the source; they are usually repeats but may differ in a detail not shown here. Equal entries are not always repeated.
# Tests used:
# [1] = target: T1, Inhibitor of nuclear factor kappa-B kinase subunit epsilon (Homo sapiens) (UniProt Q14164); details: at 1 µM;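 note: reported values are averaged percent inhibition figures against human IKKε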
# T1 sequence (whole entry): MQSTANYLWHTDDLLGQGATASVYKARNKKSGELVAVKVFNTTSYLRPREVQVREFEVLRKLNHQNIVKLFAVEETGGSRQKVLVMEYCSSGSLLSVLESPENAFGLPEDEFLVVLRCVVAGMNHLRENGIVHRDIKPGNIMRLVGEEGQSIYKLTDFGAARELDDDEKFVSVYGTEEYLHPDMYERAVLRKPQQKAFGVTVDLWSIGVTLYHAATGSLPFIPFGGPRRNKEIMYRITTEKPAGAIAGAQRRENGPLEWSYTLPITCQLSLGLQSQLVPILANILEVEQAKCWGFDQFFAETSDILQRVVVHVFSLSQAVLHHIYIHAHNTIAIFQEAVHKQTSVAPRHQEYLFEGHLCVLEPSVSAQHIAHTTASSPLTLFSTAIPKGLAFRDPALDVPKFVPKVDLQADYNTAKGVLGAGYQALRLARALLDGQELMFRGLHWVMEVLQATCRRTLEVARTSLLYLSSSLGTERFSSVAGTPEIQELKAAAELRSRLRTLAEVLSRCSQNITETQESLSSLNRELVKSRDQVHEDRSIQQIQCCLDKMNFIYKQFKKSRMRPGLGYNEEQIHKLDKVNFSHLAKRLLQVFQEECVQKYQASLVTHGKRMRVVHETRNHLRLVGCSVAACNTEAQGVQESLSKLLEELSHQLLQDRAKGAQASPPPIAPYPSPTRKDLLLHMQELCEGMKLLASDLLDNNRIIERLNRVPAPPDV
# [2] = target: T2, Serine/threonine-protein kinase Nek1 (Homo sapiens) (UniProt Q96PY6); details: at 0.1 µM
# T2 sequence (whole entry): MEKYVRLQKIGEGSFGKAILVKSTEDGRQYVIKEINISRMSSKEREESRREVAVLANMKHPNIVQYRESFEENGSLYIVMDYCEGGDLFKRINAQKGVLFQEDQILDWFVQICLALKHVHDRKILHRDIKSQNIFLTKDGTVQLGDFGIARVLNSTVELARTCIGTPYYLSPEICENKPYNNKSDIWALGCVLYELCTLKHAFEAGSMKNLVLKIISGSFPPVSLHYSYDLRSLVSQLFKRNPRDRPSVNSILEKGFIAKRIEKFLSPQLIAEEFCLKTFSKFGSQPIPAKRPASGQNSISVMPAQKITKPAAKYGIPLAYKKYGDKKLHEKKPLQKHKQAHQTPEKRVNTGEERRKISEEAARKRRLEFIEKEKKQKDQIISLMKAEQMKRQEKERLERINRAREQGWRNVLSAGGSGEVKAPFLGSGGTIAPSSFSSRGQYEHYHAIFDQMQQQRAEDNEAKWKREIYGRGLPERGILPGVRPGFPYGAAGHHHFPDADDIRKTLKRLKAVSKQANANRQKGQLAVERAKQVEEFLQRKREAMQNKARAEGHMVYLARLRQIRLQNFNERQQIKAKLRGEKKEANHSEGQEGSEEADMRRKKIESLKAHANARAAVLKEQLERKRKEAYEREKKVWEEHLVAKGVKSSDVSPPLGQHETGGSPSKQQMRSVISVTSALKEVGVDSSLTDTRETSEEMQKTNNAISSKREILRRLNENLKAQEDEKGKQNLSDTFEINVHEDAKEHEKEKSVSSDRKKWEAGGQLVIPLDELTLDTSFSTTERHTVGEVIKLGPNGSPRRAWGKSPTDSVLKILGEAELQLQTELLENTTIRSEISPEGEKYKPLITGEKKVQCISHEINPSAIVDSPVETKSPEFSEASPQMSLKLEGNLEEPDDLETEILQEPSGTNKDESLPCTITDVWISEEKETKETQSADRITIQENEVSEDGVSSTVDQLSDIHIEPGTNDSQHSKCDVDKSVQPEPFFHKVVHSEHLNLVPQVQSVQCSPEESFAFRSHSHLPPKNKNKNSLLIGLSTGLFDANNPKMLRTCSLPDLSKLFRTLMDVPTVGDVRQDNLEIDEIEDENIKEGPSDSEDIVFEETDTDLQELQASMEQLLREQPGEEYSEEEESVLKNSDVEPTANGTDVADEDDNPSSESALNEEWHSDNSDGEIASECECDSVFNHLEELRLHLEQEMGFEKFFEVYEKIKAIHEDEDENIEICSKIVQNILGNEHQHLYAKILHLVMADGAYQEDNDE
# [3] = target: T2, Serine/threonine-protein kinase Nek1 (Homo sapiens); details: at 1 µM
# [4] = target: T3, Serine/threonine-protein kinase Nek2 (Homo sapiens) (UniProt P51955); details: at 0.1 µM
# T3 sequence (whole entry): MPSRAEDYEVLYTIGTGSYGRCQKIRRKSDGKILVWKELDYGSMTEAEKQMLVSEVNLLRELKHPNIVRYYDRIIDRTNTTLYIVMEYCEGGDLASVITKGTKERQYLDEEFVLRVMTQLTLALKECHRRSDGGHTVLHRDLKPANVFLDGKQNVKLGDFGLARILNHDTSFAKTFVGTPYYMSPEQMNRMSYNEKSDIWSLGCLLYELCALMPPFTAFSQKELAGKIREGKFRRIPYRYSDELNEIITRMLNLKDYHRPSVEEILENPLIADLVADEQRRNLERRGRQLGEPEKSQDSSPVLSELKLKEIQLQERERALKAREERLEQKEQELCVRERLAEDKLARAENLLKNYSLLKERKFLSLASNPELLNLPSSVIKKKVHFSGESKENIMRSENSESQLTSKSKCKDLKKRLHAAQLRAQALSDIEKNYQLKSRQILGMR
# [5] = target: T3, Serine/threonine-protein kinase Nek2 (Homo sapiens); details: at 1 µM
# [6] = target: Serine/threonine-protein kinase Nek6 (Homo sapiens) (UniProt Q9HC98); details: at 0.1 µM
# Serine/threonine-protein kinase Nek6 (Homo sapiens), sequence (Q9HC98 whole entry): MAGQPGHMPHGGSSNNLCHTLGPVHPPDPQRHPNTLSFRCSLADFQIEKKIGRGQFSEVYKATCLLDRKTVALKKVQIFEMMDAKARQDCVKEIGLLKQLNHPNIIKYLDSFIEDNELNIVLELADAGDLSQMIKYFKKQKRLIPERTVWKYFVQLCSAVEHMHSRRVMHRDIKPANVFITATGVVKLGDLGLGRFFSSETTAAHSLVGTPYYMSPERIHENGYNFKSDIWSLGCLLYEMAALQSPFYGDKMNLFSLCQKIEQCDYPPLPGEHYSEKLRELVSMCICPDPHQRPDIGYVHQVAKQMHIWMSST
# [7] = target: Serine/threonine-protein kinase Nek6 (Homo sapiens) (UniProt Q9HC98); details: at 1 µM
# [8] = target: Serine/threonine-protein kinase Nek7 (Homo sapiens) (UniProt Q8TDX7); details: at 0.1 µM
# Serine/threonine-protein kinase Nek7 (Homo sapiens), sequence (Q8TDX7 whole entry, looked up): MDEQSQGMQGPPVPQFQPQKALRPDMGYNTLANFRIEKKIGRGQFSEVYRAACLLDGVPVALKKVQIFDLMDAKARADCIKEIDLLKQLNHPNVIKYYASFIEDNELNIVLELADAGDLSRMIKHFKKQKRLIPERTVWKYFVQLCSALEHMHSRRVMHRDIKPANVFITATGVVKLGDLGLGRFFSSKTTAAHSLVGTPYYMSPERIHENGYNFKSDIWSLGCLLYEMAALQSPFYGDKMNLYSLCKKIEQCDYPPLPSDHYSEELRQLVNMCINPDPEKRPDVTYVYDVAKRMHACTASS
# [9] = target: Serine/threonine-protein kinase Nek7 (Homo sapiens) (UniProt Q8TDX7); details: at 1 µM
# [10] = target: T4, Serine/threonine-protein kinase Nek9 (Homo sapiens) (UniProt Q8TD19); details: at 0.1 µM;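 note: reported value is the mean percent inhibition of NEK9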
# T4 sequence (whole entry): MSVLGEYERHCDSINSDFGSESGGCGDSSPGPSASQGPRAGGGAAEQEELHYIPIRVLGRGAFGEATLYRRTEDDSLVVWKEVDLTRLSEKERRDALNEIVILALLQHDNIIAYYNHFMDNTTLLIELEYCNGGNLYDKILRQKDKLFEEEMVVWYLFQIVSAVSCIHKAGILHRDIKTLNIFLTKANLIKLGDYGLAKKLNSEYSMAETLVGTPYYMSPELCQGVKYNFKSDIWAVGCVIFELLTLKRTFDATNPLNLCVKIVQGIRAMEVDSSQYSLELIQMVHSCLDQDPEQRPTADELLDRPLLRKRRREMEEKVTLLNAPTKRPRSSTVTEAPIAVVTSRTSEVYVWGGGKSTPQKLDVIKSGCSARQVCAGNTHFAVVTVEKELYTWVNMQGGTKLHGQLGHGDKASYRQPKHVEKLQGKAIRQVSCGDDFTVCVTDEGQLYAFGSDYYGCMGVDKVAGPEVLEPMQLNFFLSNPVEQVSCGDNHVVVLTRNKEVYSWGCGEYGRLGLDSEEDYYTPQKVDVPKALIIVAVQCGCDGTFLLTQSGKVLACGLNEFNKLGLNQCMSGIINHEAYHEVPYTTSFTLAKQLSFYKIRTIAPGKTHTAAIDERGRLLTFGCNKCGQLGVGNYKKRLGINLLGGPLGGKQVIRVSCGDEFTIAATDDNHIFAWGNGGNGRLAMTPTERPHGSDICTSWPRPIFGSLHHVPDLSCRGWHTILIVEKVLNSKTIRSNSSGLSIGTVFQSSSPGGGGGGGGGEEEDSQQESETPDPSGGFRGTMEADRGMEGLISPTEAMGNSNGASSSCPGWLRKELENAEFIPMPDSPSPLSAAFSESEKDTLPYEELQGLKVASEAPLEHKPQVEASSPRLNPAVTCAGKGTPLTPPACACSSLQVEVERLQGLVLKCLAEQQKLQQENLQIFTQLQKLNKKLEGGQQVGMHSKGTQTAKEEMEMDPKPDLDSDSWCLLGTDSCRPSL
structure (smiles),measurement,setting,value
Nc1nonc1-c1nc2cnccc2n1C1CC1,inhibition,[1],11.3% and 10.2%
same,inhibition,[2],1.72% and 1.48%
same,inhibition,[3],6.39% and 2.72%
same,inhibition,[4],5.51% and 2.84%
same,inhibition,[5],4.67% and 4.04%
same,inhibition,[6],3.25% and -0.01%
same,inhibition,[7],-0.06% and 2.15%
same,inhibition,[8],3.77% and 4.5%
same,inhibition,[9],2.89% and 3.28%
same,inhibition,[10],8.67% and 3.36%
